Targets with a hit are over-represented here; the source holds about 8,800 in all. About 0.5% of all pairs of compound and target were hits. Values without a mark were called inactive.
Assays:
Experiment in all cases: log2 fold change, soluble protein after heating vs DMSO (PISA); higher = thermal stabilisation; K562 lysate, 10 uM; active = over 0.2 and 3.5 SD of the protein, either way, in both replicates (recomputed)
[1] = compound: CS(=O)(=O)CCNCc1ccc(-c2ccc3ncnc(Nc4ccc(OCc5cccc(F)c5)c(Cl)c4)c3c2)o1 [lapatinib]
Outline: (§1)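 Pellets of K562 cells were dounce-homogenised in PBS pH 7.4 with 1 mM MgCl2, and the crude extract was held at 1 mg/mL protein for a 30 min treatment with 10 μM compound. Aliquots were heated for 3 min over 48°C-58°C and pooled before NP-40 was added to 0.5% at 4°C. The supernatant from 21,000xg for 90 min was quantified by TMTpro 16plex LC-MS/MS with channel sums equalised. Values are reported from duplicates as log-two fold change in thermal stability relative to solvent controls.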

[2] = compound: CS(=O)(=O)N1CCN(Cc2cc3nc(-c4cccc5[nH]ncc45)nc(N4CCOCC4)c3s2)CC1 [pictilisib]
Outline: as §1

[3] = compound: C[C@@H](Oc1cc(-c2cnn(C3CCNCC3)c2)cnc1N)c1c(Cl)ccc(F)c1Cl [crizotinib]
Outline: as §1

[4] = compound: C[C@H](C1=CC=C(C=C1)C(=O)NC2=C3C=CNC3=NC=C2)N
Outline: as §1

[5] = compound: C[C@H](Nc1ncnc2nc[nH]c12)c1cc2cccc(Cl)c2c(=O)n1-c1ccccc1 [duvelisib]
Outline: as §1

[6] = compound: Cc1cc(Nc2cc(CN3CCOCC3)c3nc(C)c(Cc4ccc(Cl)cc4F)n3n2)n[nH]1 [gandotinib]
Outline: as §1

[7] = compound: Cc1cc(Nc2cc(N3CCN(C)CC3)nc(Sc3ccc(NC(=O)C4CC4)cc3)n2)n[nH]1 [tozasertib]
Outline: as §1

[8] = compound: Cc1ccc(-n2nc(C(C)(C)C)cc2NC(=O)Nc2ccc(OCCN3CCOCC3)c3ccccc23)cc1 [doramapimod]
Outline: as §1

[9] = compound: Cc1ccc(NC(=O)c2ccc(CN3CC[C@H](N(C)C)C3)c(C(F)(F)F)c2)cc1Nc1nccc(-c2cncnc2)n1 [bafetinib]
Outline: as §1

[10] = compound: Cc1cccc(CC(=O)N2CCc3c2ccc(-c2cn(C)c4ncnc(N)c24)c3F)n1
Outline: as §1

[11] = compound: Cc1cn(-c2cc(NC(=O)c3ccc(C)c(Nc4nccc(-c5cccnc5)n4)c3)cc(C(F)(F)F)c2)cn1 [nilotinib]
Outline: as §1

[12] = compound: Cc1nc(Nc2n[nH]c3c2CN(C(=O)N[C@H](CN(C)C)c2ccccc2)C3(C)C)c2sccc2n1
Outline: as §1

[13] = compound: Cc1nc(Nc2ncc(C(=O)Nc3c(C)cccc3Cl)s2)cc(N2CCN(CCO)CC2)n1 [dasatinib]
Outline: as §1

[14] = compound: Cc1ncc(-c2ccnc(Nc3ccc(S(C)(=O)=O)cc3)n2)n1C(C)C
Outline: as §1

[15] = compound: Cn1cc(-c2ccc3c(c2)CCN3C(=O)Cc2cccc(C(F)(F)F)c2)c2c(N)ncnc21
Outline: as §1

[16] = compound: Cn1cc(CNCC2CCN(c3ncc(C(=O)NO)cn3)CC2)c2ccccc21 [quisinostat]
Outline: as §1

[17] = compound: Cn1cncc1[C@@](N)(c1ccc(Cl)cc1)c1ccc2c(c1)c(-c1cccc(Cl)c1)cc(=O)n2C [tipifarnib]
Outline: as §1

[18] = compound: NC(=O)Nc1cc(-c2cccc(F)c2)sc1C(=O)N[C@H]1CCCNC1
Outline: as §1

[19] = compound: NC(=O)c1cnc(N[C@@H]2CCCC[C@@H]2N)nc1Nc1cccc(-n2nccn2)c1
Outline: as §1

[20] = compound: NC1(c2ccc(-c3nc4ccn5c(=O)[nH]nc5c4cc3-c3ccccc3)cc2)CCC1
Outline: as §1

Chain of UniProt P09110 (P09110 whole entry, looked up): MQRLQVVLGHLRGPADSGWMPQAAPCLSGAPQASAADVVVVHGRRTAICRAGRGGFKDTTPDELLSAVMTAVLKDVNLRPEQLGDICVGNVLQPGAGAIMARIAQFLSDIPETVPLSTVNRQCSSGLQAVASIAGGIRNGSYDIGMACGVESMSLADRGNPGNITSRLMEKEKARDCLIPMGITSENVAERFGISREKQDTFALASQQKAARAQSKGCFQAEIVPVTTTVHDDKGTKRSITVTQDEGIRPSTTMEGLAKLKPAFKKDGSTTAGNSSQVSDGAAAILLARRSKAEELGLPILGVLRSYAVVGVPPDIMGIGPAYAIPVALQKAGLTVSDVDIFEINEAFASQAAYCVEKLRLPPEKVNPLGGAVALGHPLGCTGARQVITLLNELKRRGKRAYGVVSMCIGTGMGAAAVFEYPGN
Chain of UniProt Q92974 (Q92974 whole entry, looked up): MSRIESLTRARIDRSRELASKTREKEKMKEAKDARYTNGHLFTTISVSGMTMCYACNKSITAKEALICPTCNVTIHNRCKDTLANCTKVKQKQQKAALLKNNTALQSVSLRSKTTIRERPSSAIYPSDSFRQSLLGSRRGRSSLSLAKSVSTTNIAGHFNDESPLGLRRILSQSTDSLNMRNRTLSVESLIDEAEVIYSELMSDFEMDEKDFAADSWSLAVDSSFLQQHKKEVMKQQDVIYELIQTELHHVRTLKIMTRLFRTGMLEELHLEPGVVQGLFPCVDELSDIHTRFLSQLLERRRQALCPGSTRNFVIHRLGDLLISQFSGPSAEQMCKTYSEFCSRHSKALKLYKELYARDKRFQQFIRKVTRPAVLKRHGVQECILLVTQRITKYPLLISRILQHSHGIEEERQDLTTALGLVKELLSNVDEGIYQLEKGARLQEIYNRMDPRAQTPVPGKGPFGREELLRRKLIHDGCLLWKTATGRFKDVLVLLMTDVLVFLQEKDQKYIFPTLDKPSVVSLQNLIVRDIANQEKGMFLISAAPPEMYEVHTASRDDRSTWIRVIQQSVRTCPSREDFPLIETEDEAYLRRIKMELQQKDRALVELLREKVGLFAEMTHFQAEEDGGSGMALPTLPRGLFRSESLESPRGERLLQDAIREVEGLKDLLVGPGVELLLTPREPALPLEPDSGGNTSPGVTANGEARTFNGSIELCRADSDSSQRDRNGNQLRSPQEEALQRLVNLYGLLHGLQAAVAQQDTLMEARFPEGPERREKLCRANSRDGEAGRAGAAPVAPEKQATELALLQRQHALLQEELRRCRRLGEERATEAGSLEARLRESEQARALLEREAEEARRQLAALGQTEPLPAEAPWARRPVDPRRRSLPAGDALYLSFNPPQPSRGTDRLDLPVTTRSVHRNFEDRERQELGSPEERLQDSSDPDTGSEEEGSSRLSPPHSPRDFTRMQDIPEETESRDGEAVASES
Chain of UniProt Q562R1 (Q562R1 whole entry, looked up): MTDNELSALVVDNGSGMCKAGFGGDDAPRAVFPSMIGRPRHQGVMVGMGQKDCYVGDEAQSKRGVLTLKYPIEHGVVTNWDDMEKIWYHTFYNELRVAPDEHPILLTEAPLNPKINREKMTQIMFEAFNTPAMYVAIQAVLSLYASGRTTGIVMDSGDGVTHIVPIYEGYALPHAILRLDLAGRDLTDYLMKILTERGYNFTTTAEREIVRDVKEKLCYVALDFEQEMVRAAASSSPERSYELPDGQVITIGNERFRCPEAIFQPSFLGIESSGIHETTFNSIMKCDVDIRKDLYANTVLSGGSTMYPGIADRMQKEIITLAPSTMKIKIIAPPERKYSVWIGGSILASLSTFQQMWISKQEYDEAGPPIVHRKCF
Chain of UniProt P00568 (P00568 whole entry, looked up): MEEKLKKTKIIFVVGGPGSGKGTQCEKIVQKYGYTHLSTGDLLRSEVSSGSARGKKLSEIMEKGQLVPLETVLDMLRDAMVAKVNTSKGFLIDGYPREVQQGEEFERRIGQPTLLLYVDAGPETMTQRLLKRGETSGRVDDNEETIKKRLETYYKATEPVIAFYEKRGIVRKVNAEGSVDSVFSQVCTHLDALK
Chain of UniProt Q9H1I8 (Q9H1I8 whole entry, looked up): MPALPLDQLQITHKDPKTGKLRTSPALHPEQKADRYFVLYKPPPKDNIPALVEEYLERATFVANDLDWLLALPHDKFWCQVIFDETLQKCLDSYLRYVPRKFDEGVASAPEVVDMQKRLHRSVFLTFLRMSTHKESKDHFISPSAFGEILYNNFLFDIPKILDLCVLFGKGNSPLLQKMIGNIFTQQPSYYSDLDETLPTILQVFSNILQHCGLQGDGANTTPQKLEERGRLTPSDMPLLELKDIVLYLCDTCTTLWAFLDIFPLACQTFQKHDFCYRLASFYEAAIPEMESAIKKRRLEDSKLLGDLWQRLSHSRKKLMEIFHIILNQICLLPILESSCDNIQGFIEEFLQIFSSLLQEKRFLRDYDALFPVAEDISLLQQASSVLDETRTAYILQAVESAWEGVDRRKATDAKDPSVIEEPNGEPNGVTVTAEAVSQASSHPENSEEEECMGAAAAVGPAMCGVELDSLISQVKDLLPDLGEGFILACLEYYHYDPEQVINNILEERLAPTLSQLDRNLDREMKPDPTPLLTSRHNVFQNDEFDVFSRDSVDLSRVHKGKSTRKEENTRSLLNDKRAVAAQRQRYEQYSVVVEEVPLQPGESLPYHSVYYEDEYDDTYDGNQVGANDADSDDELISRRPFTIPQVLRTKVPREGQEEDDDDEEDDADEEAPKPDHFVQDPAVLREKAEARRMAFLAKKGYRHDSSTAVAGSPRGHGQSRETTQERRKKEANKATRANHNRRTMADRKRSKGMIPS
Chain of UniProt Q5JTZ9 (Q5JTZ9 whole entry, looked up): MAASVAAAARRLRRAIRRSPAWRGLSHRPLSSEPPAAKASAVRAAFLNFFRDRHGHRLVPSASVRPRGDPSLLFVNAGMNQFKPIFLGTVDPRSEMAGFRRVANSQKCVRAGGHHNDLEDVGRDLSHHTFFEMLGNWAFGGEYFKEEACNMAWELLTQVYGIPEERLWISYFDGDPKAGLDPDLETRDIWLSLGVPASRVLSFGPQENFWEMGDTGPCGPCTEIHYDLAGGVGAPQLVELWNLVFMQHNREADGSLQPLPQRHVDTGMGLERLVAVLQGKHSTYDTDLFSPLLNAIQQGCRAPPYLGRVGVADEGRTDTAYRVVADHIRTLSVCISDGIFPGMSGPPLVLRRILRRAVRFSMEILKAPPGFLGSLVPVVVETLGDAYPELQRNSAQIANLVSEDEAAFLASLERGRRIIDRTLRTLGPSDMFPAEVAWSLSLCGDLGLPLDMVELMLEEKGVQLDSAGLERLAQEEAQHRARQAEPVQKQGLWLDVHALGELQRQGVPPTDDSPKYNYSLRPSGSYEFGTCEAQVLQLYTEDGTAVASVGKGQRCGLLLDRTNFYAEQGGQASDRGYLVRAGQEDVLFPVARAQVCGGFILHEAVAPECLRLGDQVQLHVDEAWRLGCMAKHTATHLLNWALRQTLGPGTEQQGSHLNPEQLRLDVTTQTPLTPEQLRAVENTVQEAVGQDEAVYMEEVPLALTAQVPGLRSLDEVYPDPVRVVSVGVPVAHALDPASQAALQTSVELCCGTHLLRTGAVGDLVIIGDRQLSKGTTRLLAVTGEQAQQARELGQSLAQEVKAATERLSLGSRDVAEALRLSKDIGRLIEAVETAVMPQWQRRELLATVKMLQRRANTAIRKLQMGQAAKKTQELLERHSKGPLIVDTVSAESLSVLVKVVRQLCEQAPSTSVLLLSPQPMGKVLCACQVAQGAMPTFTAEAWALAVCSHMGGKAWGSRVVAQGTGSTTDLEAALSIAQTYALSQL
Chain of UniProt P08758 (P08758 whole entry, looked up): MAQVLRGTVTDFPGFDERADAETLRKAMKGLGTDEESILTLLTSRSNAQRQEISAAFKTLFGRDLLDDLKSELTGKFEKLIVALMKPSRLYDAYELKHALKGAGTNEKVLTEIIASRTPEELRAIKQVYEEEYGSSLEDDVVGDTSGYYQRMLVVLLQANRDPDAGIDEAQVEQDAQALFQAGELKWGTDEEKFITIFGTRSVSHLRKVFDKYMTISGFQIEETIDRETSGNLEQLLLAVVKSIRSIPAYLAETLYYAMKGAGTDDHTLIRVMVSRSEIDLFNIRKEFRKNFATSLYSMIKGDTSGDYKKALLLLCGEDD

Target | log2 fold change [1] | log2 fold change [2] | log2 fold change [3] | log2 fold change [4] | log2 fold change [5] | log2 fold change [6] | log2 fold change [7] | log2 fold change [8] | log2 fold change [9] | log2 fold change [10] | log2 fold change [11] | log2 fold change [12] | log2 fold change [13] | log2 fold change [14] | log2 fold change [15] | log2 fold change [16] | log2 fold change [17] | log2 fold change [18] | log2 fold change [19] | log2 fold change [20]
ANXA5 (UniProt P08758) | 0.005 | -0.009 | 0.046 | 0.059 | -0.028 | -0.119 | 0.019 | 0.015 | -0.018 | -0.065 | 0.031 | -0.008 | -0.009 | -0.067 | 0.022 | 0.111 | 0.019 | 0.018 | 0.01 | 0.012
AK1 (UniProt P00568) | -0.027 | -0.011 | 0.091 | 0.285 (active) | -0.001 | -0.118 | 0.023 | -0.037 | 0.06 | -0.189 | 0.023 | 0.008 | -0.038 | 0.015 | 0.011 | 0.118 | 0.056 | 0.004 | 0.003 | 0.009
ACTBL2 (UniProt Q562R1) | 0.163 | 0.102 | 0.091 | 0.408 | -0.035 | -0.166 | -0.201 | -0.15 | 0.37 | -0.547 (active) | 0.32 | -0.036 | -0.075 | 0.139 | -0.067 | 0.184 | 0.087 | -0.03 | -0.008 | 0.006
ARHGEF2 (UniProt Q92974) | 0.014 | 0.005 | -0.016 | 0.006 | -0.017 | 0.025 | 0.018 | 0.089 | -0.045 | 0.04 | 0.014 | -0.01 | -0.01 | -0.025 | 0.013 | -0.048 | -0.04 | 0.006 | -0.008 | 0.013
AARS2 (UniProt Q5JTZ9) | 0.007 | 0.01 | -0.046 | 0.072 | 0.012 | -0.121 | 0.039 | 0.034 | -0.041 | 0.019 | -0.046 | 0.021 | -0.018 | -0.013 | 0.062 | -0.046 | 0.023 | 0.053 | 0.016 | -0.05
ASCC2 (UniProt Q9H1I8) | -0.012 | 0.049 | -0.044 | 0.048 | 0.04 | -0.026 | 0.023 | -0.007 | -0.205 | -0.002 | -0.005 | -0.029 | -0.01 | -0.018 | 0.026 | -0.06 | 0.082 | 0.035 | 0.038 | -0.023
ACACA isoform 4 (UniProt Q13085) | -0.019 | 0 | -0.081 | -0.001 | 0.032 | -0.068 | 0.033 | 0.045 | -0.056 | 0.061 | -0.032 | 0.004 | -0.037 | 0.028 | 0.043 | -0.024 | 0.081 | 0.03 | 0.01 | -0.019
ACAA1 (UniProt P09110) | 0.017 | -0.005 | 0.014 | -0.015 | -0.014 | 0.056 | -0.043 | -0.001 | 0.045 | -0.011 | 0.035 | -0.019 | 0.014 | -0.007 | -0.027 | -0.026 | 0.011 | -0.001 | -0.016 | 0.009

From the supplement of paper PMC10849652
